Laboratory results as given in PubChem BioAssay (NCI).
About 83,000 compounds went through this panel and 20% of them were active in at least one assay; those are over-represented in the sample as a whole.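 Step 1: grow cells in 96-well plates. Step 2: add test compound at a single concentration. Step 3: incubate 48 h. Step 4: record percent growth.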 Unmarked numbers belong to inactive results. Active and inactive are the calls of the source. How the source made its calls: active means growth percent below 10; inactive means the rest.

Tests used:
Test in all cases: NCI-60 one-dose screen, 48 h (100 = growth as untreated, 0 = no growth, -100 = all killed)
Conditions in all cases: 10 µM unless noted
SK-MEL-2 melanoma = system: SK-MEL-2 melanoma
EKVX NSCLC = system: EKVX NSCLC
SN12C renal = system: SN12C renal
UO-31 renal = system: UO-31 renal
TK-10 renal = system: TK-10 renal
ACHN renal = system: ACHN renal
CAKI-1 renal = system: CAKI-1 renal
A498 renal = system: A498 renal
CCRF-CEM leukemia = system: CCRF-CEM leukemia
MOLT-4 leukemia = system: MOLT-4 leukemia

CC(=O)[C@H]1CCC/C=C/[C@@H]2C[C@H](O)C[C@H]2[C@H](O)/C=C/C(=O)O1
growth (SK-MEL-2 melanoma): -14.3% (active)
growth (EKVX NSCLC): 6.77% (active)
growth (SN12C renal): 9.7% (active)
growth (UO-31 renal): 1.16% (active)
growth (TK-10 renal): 30.8%
growth (ACHN renal): 5.56% (active)
growth (CAKI-1 renal): -15.7% (active)
growth (A498 renal): -42.8% (active)
growth (CCRF-CEM leukemia): 9.09% (active)
growth (MOLT-4 leukemia): -41.3% (active)

COc1ccc(C(=O)C2C(C#N)C(C#N)C3C=Cc4ccccc4N32)cc1 (stereo not given)
growth (SK-MEL-2 melanoma): 44.5%
growth (EKVX NSCLC): 56.7%
growth (SN12C renal): 32.7%
growth (UO-31 renal): 42%
growth (TK-10 renal): 91.9%
growth (ACHN renal): 44%
growth (CAKI-1 renal): 27.4%
growth (A498 renal): -9.53% (active)
growth (CCRF-CEM leukemia): 16.2%
growth (MOLT-4 leukemia): 37.5%

O=C1c2cccc3c(-c4ccc5c(c4)ncn5C4CCCCC4)ccc(c23)C(=O)N1c1nc2ccccc2s1
growth (SK-MEL-2 melanoma): 81.4%
growth (EKVX NSCLC): 76.4%
growth (SN12C renal): 83.7%
growth (UO-31 renal): 56.3%
growth (TK-10 renal): 99.6%
growth (ACHN renal): 84.7%
growth (CAKI-1 renal): 72.8%
growth (A498 renal): 121%
growth (CCRF-CEM leukemia): 83%
growth (MOLT-4 leukemia): 81.1%

C=C(C)[C@@H]1CC[C@]2(C(=O)N3CCN(C)CC3)CC[C@]3(C)[C@H](CC[C@@H]4[C@@]5(C)CC[C@H](O)C(C)(C)[C@@H]5CC[C@]43C)[C@@H]12
growth (SK-MEL-2 melanoma): 61.8%
growth (EKVX NSCLC): 92.5%
growth (SN12C renal): -74.2% (active)
growth (UO-31 renal): -86.1% (active)
growth (TK-10 renal): -93.3% (active)
growth (ACHN renal): -92% (active)
growth (CAKI-1 renal): -84% (active)
growth (A498 renal): 98.7%
growth (CCRF-CEM leukemia): -36.6% (active)
growth (MOLT-4 leukemia): -35.7% (active)

COc1ccc(-c2nc([C@@H](C)Sc3nc(N)cc(N)n3)c(C)s2)cc1OCCN1CCOCC1
growth (SK-MEL-2 melanoma): 104%
growth (EKVX NSCLC): 105%
growth (SN12C renal): 99.8%
growth (UO-31 renal): 73.7%
growth (TK-10 renal): 104%
growth (ACHN renal): 92.3%
growth (CAKI-1 renal): 90.6%
growth (A498 renal): 35.6%
growth (CCRF-CEM leukemia): 83.7%
growth (MOLT-4 leukemia): 85.1%

Fc1ccc2c(-c3cncn3CCc3ccccc3)c[nH]c2c1
growth (SK-MEL-2 melanoma): 94.1%
growth (EKVX NSCLC): 79.4%
growth (SN12C renal): 77%
growth (UO-31 renal): 68.1%
growth (TK-10 renal): 135%
growth (ACHN renal): 96.7%
growth (CAKI-1 renal): 75.2%
growth (A498 renal): 64.1%
growth (CCRF-CEM leukemia): 79.4%
growth (MOLT-4 leukemia): 91.2%

COc1ccc(/C=C/c2nc(Nc3ccc(S(=O)(=O)Nc4cc(C)on4)cc3)c3ccccc3n2)cc1
growth (SK-MEL-2 melanoma): 75.8%
growth (EKVX NSCLC): 71.6%
growth (SN12C renal): 82.3%
growth (UO-31 renal): 50.3%
growth (TK-10 renal): 71.5%
growth (ACHN renal): 54.2%
growth (CAKI-1 renal): 49.4%
growth (A498 renal): 1.73% (active)
growth (CCRF-CEM leukemia): 49%
growth (MOLT-4 leukemia): 70.6%

CCc1ccc(-c2cn3ccnc3c(-c3ccc4ncn(Cc5ccccc5)c4c3)n2)cc1
growth (SK-MEL-2 melanoma): 85.2%
growth (EKVX NSCLC): 60.3%
growth (SN12C renal): 77.5%
growth (UO-31 renal): 42.2%
growth (TK-10 renal): 84.5%
growth (ACHN renal): 55.3%
growth (CAKI-1 renal): 52.1%
growth (A498 renal): 105%
growth (CCRF-CEM leukemia): 50.3%
growth (MOLT-4 leukemia): 45.8%

COc1ccc(/C=C/C(=O)Nc2cc(/C=C\c3cc(OC)c(OC)c(OC)c3)cc(OC)c2OC)cc1OC
growth (SK-MEL-2 melanoma): 19.9%
growth (EKVX NSCLC): 31.4%
growth (SN12C renal): 33%
growth (UO-31 renal): 19.4%
growth (TK-10 renal): 73.9%
growth (ACHN renal): 39.1%
growth (CAKI-1 renal): 12%
growth (A498 renal): -1.95% (active)
growth (CCRF-CEM leukemia): 3.79% (active)
growth (MOLT-4 leukemia): -13.9% (active)

CSc1nc2sc3cccc(Cl)c3n2c(=N)c1C#N
growth (SK-MEL-2 melanoma): 105%
growth (EKVX NSCLC): 90.1%
growth (SN12C renal): 101%
growth (UO-31 renal): 68.5%
growth (TK-10 renal): 123%
growth (ACHN renal): 95%
growth (CAKI-1 renal): 86.8%
growth (A498 renal): 56.2%
growth (CCRF-CEM leukemia): 86%
growth (MOLT-4 leukemia): 90%

COc1ccc(/C=C/c2nc(Nc3ccc(S(=O)(=O)NC(C)=O)cc3)c3ccccc3n2)cc1
growth (SK-MEL-2 melanoma): 99%
growth (EKVX NSCLC): 81.6%
growth (SN12C renal): 86.7%
growth (UO-31 renal): 80.6%
growth (TK-10 renal): 92%
growth (ACHN renal): 68.6%
growth (CAKI-1 renal): 59.6%
growth (A498 renal): 9.58% (active)
growth (CCRF-CEM leukemia): 81.7%
growth (MOLT-4 leukemia): 79.3%

COc1cc(/C=C\c2cc(OC)c(OC)c(OC)c2)cc(N)c1OC
growth (SK-MEL-2 melanoma): 74.2%
growth (EKVX NSCLC): 94.1%
growth (SN12C renal): 93.4%
growth (UO-31 renal): 69%
growth (TK-10 renal): 95.9%
growth (ACHN renal): 105%
growth (CAKI-1 renal): 56.4%
growth (A498 renal): 76.5%
growth (CCRF-CEM leukemia): 74%
growth (MOLT-4 leukemia): 93.1%

O=C(/C(=C\c1ccc([N+](=O)[O-])cc1)S(=O)Cc1ccc(Cl)cc1)c1ccc(Cl)cc1 (stereo not given)
growth (SK-MEL-2 melanoma): 94.6%
growth (EKVX NSCLC): 98.5%
growth (SN12C renal): 49.6%
growth (UO-31 renal): 70.4%
growth (TK-10 renal): 91.9%
growth (ACHN renal): 64.6%
growth (CAKI-1 renal): 83.8%
growth (A498 renal): 77.4%
growth (CCRF-CEM leukemia): 22%
growth (MOLT-4 leukemia): 25.1%

COc1ccc(Cc2cnc(NC(=O)c3ccc4c(c3)OCCO4)s2)cc1
growth (SK-MEL-2 melanoma): 39.3%
growth (EKVX NSCLC): 37.7%
growth (SN12C renal): 30.7%
growth (UO-31 renal): 54.8%
growth (TK-10 renal): 41%
growth (ACHN renal): 27.9%
growth (CAKI-1 renal): 27.8%
growth (A498 renal): -6.31% (active)
growth (CCRF-CEM leukemia): 13.5%
growth (MOLT-4 leukemia): 11.6%
